Experimental findings from PubChem BioAssay AID2620 (National Center for Advancing Translational Sciences (NCATS), 2010) are described below.

Structures are written as SMILES. Inconclusive results are not listed. Calls of active or inactive are those of the source. Calls follow the shape of the dose curve; as a rule, active = well fitted curve in the direction sought with a large enough effect; inconclusive = small, poorly fitted or top-dose-only effect, or another doubt; inactive = no such curve, though single readings can be large or run the other way.

Pyruvate kinase PKM (Homo sapiens), sequence (P14618 whole entry, looked up, canonical isoform): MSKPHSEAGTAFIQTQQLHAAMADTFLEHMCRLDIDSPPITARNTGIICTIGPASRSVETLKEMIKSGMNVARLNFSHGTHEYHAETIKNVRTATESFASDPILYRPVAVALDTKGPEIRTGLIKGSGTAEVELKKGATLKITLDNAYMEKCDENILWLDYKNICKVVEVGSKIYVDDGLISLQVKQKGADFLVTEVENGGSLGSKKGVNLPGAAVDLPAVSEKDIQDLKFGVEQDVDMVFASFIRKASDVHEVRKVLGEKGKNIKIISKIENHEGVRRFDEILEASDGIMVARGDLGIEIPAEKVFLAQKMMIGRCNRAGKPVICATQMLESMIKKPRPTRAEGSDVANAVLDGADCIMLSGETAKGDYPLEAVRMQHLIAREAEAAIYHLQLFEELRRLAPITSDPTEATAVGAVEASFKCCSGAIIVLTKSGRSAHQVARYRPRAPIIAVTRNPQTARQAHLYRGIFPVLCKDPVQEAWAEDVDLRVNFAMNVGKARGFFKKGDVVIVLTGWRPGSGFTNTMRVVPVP

The target in the assay is Pyruvate kinase PKM (Homo sapiens) (UniProt P14618). The experiment in a line: Secondary LDH Assay for Activators of Human Pyruvate Kinase M1 Isoform: for Probe SAR. Conditions: purified hPK-M1, LDH-coupled NADH fluorescence kinetic; series mostly up to 58.2 µM. From the text:
NIH Chemical Genomics Center [NCGC]
Matthew G. Vander Heiden, M.D., Ph.D. [Harvard Medical School, 77 Avenue Louis Pasteur, Boston, MA 02115]
Human pyruvate kinase […] (hPK-M1)enzyme was supplied as a highly purified (>95% pure) preparation from Harvard Medical School and a secondary assay was used to evaluate compounds. This assay couples the formation of pyruvate from […] using lactate dehydrogenase (LDH) and NADH. The depletion of NADH is followed in a fluorescent-based kinetic assay that follows the formation of pyruvate to lactate, as catalyzed LDH. Pyruvate kinase substrates, PEP and ADP, were present in the assay at 0.1 mM and 4 mM respectively. In this kinetic assay initial rates were determined by following the fluorescence of NADH depletion.
NCGC Assay Protocol Summary:
Three uL of substrate mix (final concentration, 50 mM Tris-Cl pH 8.0, 200 mM KCl, 15 mM MgCl2, 0.1 mM PEP, 4.0 mM ADP, and 0.2 mM NADH) was dispensed into black-solid 1536 well plates. 23 nL of compounds were delivered by a pin tool and 1 uL of enzyme mix (final concentrations, 10 nM hPK-M1 and 1 uM of LDH) was added. Plates were immediately placed in ViewLux (Perkin Elmer) and NADH fluorescence was determined at 30 second exposure intervals for between 3 and 6 minutes. Data were normalized to the uninhibited controls.
For the compound `COc1cc(F)c(S(=O)(=O)N2CCCN(S(=O)(=O)c3cccc(N)c3)CC2)c(F)c1`, the result was inactive. The entry for `Cc1cc(N2C(=O)c3ccccc3C2=O)no1` is “inactive”; for `CC(=O)Nc1cccc(S(=O)(=O)Nc2ccc(C)c(C)c2)c1` it is “inactive”; for `CNc1cccc(S(=O)(=O)N2CCCN(S(=O)(=O)c3ccc4c(c3)OCCO4)CC2)c1` it is “inactive”.

For the compound `Cc1ccc(NS(=O)(=O)c2cc3c(cc2N(C)C)CCC(=O)N3)cc1C`, the call was inactive. With `Cc1ccc2nc(-c3ccc(C)o3)c(NC3CCCC3)n2c1`, the outcome was inactive. Consider `N#Cc1cccc(NS(=O)(=O)c2ccc3c(c2)CCC(=O)N3)c1`, for which the compound was classed as inactive. The entry for `COc1ccc(NS(=O)(=O)c2ccc3c(c2)CCC(=O)N3)cc1` is “inactive”; for `O=C1CCc2cc(S(=O)(=O)Nc3ccc(F)c(Cl)c3)ccc2N1` it is “inactive”; for `O=S1(=O)N=C(Oc2ccc(Cl)cc2)c2ccccc21` it is “inactive”. As for `Cc1ccc(NS(=O)(=O)c2cc3c(cc2C)OCC(=O)N3)cc1C`, the compound was called inactive. The entry for `COc1ccc(N2C(=O)c3ccccc3C2=O)cc1` is “inactive”; for `O=C1c2ccccc2C(=O)N1C1CCCCC1` it is “inactive”; for `O=C1CCc2cc(S(=O)(=O)Nc3ccc(-c4ccccc4)cc3)ccc2N1` it is “inactive”. With `Cn1c2cc(S(C)=O)sc2c2cnn(Cc3cccc(N)c3)c(=O)c21` (stereo not given) the entry was “inactive”. The entry for `O=C1c2ccccc2C(=O)N1c1ncccc1O` is “inactive”; for `O=C1c2ccccc2C(=O)N1c1cccc(O)c1` it is “inactive”. As to `COc1ccc(OC2=NS(=O)(=O)c3ccccc32)cc1`, the call was inactive. Regarding `Cc1ccc(Nc2c(-c3ccc(C)o3)nc3cccc(C)n23)cc1`, the compound was called inactive.

Take `O=C1c2ccccc2C(=O)N1c1nccs1`: the compound was called inactive. With `Nc1cc(S(=O)(=O)N2CCN(S(=O)(=O)c3ccc4c(c3)OCCO4)CC2)ccn1` the entry was “inactive”. The entry for `Cc1ccc(NS(=O)(=O)c2ccc3c(c2)CCN(C(=O)C(F)(F)F)C3)cc1C` is “inactive”. The entry for `COc1cccc(Cn2ncc3c4sc(SC)cc4n(C)c3c2=O)c1` is “inactive”.

Take `CN(C)c1cccc(S(=O)(=O)N2CCCN(S(=O)(=O)c3ccc4c(c3)OCCO4)CC2)c1`: the compound was called inactive. `Cc1cccc(NS(=O)(=O)c2ccc3c(c2)CCC(=O)N3)c1`: the result was inactive. With `N#Cc1ccc(NS(=O)(=O)c2ccc3c(c2)CCC(=O)N3)cc1` the entry was “inactive”. Regarding `Cc1ccc(N2C(=O)c3ccccc3C2=O)c(C)c1`, the result was inactive.

`COc1ccccc1N1C(=O)c2ccccc2C1=O`: the outcome was inactive. With `Cc1ccc(NS(=O)(=O)c2cccc(C(=O)O)c2)cc1C` the entry was “inactive”. With `O=C1c2ccccc2C(=O)N1Cc1ccccc1` the entry was “inactive”; with `Cc1ccc(NS(=O)(=O)c2cc3c(cc2Br)NC(=O)CO3)cc1C`, “inactive”. With `O=C1c2ccccc2C(=O)N1Cc1ccncc1` the entry was “inactive”. Take `O=C1CCc2cc(S(=O)(=O)Nc3ccc4ccccc4c3)ccc2N1`: the compound was called inactive. For `Cc1cccc(OC2=NS(=O)(=O)c3ccccc32)c1`, the compound was called inactive.

Turning to `Cc1ccc(NS(=O)(=O)c2cc3c(cc2-c2cn[nH]c2)NC(=O)CO3)cc1C`, the compound was called inactive.

On to `Nc1cccc(S(=O)(=O)N2CCCN(S(=O)(=O)c3ccc4c(c3)OCCO4)CC2)c1`, for which the result was inactive. With `Cc1cc(NS(=O)(=O)c2ccc3c(c2)CCC(=O)N3)ccc1F` the entry was “inactive”.

Consider `Cc1ccc(NS(=O)(=O)c2ccc3c(c2)CC(=O)N3C)cc1C`, for which the compound was classed as inactive. The entry for `O=C1c2ccccc2C(=O)N1c1cccc2ccncc12` is “inactive”; for `O=C1CCc2cc(S(=O)(=O)Nc3cccnc3)ccc2N1` it is “inactive”.
